# Bioassay records deposited in PubChem BioAssay by Buhrlage Lab, Dana-Farber Cancer Institute and Novartis Institutes for BioMedical Research (Cambridge, Mass).
# USP8 inh: inhibitors of human USP8 deubiquitinase | 47,000 compounds, 4.2% hits | inhibition, % at 20 µM | purified USP8, Ub-rhodamine cleavage fluorescence, 30 min
# Target sequence (P40818 whole entry, looked up): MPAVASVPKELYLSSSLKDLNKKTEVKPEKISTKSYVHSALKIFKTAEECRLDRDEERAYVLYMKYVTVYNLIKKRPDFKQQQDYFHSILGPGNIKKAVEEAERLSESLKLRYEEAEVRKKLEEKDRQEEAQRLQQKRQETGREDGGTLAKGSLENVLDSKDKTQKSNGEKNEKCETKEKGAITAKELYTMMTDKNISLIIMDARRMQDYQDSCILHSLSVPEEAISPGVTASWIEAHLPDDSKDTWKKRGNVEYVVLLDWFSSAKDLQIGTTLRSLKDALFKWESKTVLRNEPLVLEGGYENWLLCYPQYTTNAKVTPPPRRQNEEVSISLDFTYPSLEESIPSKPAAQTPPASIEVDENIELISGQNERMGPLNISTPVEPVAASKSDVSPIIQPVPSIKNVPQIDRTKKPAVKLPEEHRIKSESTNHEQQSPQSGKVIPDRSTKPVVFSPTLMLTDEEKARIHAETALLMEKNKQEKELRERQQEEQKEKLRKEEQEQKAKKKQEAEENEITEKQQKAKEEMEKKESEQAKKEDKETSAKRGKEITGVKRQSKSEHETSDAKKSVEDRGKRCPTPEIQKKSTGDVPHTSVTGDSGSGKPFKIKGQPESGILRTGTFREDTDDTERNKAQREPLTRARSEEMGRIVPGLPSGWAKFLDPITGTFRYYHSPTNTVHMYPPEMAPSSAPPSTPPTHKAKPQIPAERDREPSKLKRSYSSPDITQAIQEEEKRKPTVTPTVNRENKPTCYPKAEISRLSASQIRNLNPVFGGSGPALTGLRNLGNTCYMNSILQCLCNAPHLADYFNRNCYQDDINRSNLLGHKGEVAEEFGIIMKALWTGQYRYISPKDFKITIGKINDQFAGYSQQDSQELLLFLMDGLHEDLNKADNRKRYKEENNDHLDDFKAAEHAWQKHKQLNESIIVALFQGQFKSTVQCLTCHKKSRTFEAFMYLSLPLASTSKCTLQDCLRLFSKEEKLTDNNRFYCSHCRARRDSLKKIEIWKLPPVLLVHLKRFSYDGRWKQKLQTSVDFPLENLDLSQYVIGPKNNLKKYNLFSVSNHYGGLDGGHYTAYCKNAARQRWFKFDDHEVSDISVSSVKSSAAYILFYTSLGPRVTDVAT
# USP30 block: inhibitors of human USP30 deubiquitinase; Ubiquitin carboxyl-terminal hydrolase 30 (Homo sapiens), Q70CQ3; purified USP30, Ub-rhodamine cleavage fluorescence; inhibition, % at 25 µM; 47,000 compounds, 5.3% hits; AID 1645860, 2021
# USP28 inh: inhibitors of human USP28 deubiquitinase; purified USP28, Ub-rhodamine cleavage fluorescence, 30 min; inhibition, % at 25 µM; AID 1645857, 2021; Ubiquitin carboxyl-terminal hydrolase 28 (Homo sapiens), Q96RU2; 47,000 compounds, 3% hits
# USP17 block: inhibitors of human USP17 deubiquitinase; purified USP17, Ub-rhodamine cleavage fluorescence, 3 h; 47,000 compounds, 6.5% hits; Ubiquitin carboxyl-terminal hydrolase 17-like protein 5 (Homo sapiens), A8MUK1; inhibition, % at 50 µM
# USP10 block: inhibitors of human USP10 deubiquitinase | purified USP10, Ub-rhodamine fluorescence, 60 min | inhibition, % at 20 µM | 47,000 compounds, 1.1% hits
# * hit, by the source's call; i = inactive; nt = no result given. The list is not random: actives were taken first. Their share in the collection is about 14%. Rule as the data show it: active = inhibition above about 30%; inactive = the rest.
SMILES,USP8 inh,USP30 block,USP28 inh,USP17 block,USP10 block
Cc1nnc(Nc2ccc(C(=O)Nc3c(Cl)cccc3Cl)cc2)c2ccccc12,-4,-36,0,-15,-7
Cc1cccc(Nc2cc(C3CCCN(C(=O)c4ccnnc4)C3)ccn2)n1 (configuration not stated),15,15,3,6,0
Cc1ccc2[nH]c(=O)c(CN(CC3CCCO3)S(=O)(=O)c3ccccc3)cc2c1 (configuration not stated),-73,37*,15,53*,1
O=C(c1ccc(-n2cccn2)cc1)N1CCN(Cc2cc(=O)n3ccsc3n2)CC1,16,-5,0,6,-5
Cc1cccc(C)c1NC(=O)CCc1nc(CSc2nc3ccccc3o2)no1,-76,31*,27,10,3
COc1ccc(C2CC(c3ccccc3)N(C(=O)C3CC3)c3ncnn32)cc1 (configuration not stated),-264,i,-278,-181,-4
Cc1ccc2[nH]c(=O)c(-c3noc(-c4ccc([N+](=O)[O-])cc4)n3)cc2c1,-3,42*,10,48*,1
CCCCN1CC(C(=O)Nc2ccc(C(=O)Nc3ccc(C(N)=O)cc3)cc2)CC1=O (configuration not stated),2,6,-3,6,41*
COc1c(C)c(C(O)C(C)O)c2[nH]c3ccc(CC=C(C)C)cc3c2c1O (configuration not stated),63*,48*,48*,99*,4
Oc1ccccc1-c1nc2ccc(Cl)cn2c1NCCc1ccccc1,78*,5,8,15,7
CC(C)N1CCn2c(nc3cc(NC(=O)c4cccnc4)ccc32)C1,32*,-67,19,34*,-12
CCOc1cccc(-c2noc(-c3nn(-c4ccccc4)ccc3=O)n2)c1,93*,93*,70*,52*,24
Cc1ccc(C)c(NC(=O)CSc2nnc(N3CCOCC3)c3ccccc23)c1,0,15,26,2,0
O=C(COC(=O)c1cccc([N+](=O)[O-])c1)Nc1cccc(Oc2ccccc2)c1,2,32*,20,9,12
O=C(Nc1ccccc1F)C1CCC(=O)N1S(=O)(=O)c1ccccc1 (configuration not stated),-9,-21,-6,-4,7
Cc1ccc2nc(CCc3ccc(NS(=O)(=O)c4cc(F)ccc4F)cc3)[nH]c2c1,-4,-5,25,-8,5
CC(NC(=O)c1ccc(-c2nnc(-c3ccccc3)o2)cc1)c1ccc(S(C)(=O)=O)cc1 (configuration not stated),4,41*,23,71*,5
Cc1ccc2nnc(-c3ccccc3)c(C(=O)N3CCN(c4ccccn4)CC3)c2c1,-3,5,2,50*,-1
Cc1[nH]c(C(=O)NC2CCCCCC2)c(C)c1S(=O)(=O)N1CCCC1,39*,-34,-10,43*,8
CCN1CCN(c2ncc3c(=O)n(CCc4ccccc4)ccc3n2)CC1,16,39*,11,26,0
Cc1ccc(CS(=O)(=O)c2cn(CC(=O)NCCc3ccccc3)c3ccccc23)cc1,25,-4,-6,3,17
O=C(CCn1cnc2cc(S(=O)(=O)N3CCCC3)ccc21)N1CCCCC1,3,1,7,0,-1
OC(CN1CCN(c2ncccn2)CC1)c1ccc(Cl)cc1 (configuration not stated),0,-3,-31,-3,0
COc1ccc(/C=C/C(=O)Nc2cc(C)ccn2)cc1,-3,29,46*,13,-1
Cc1cc(NC(=O)CSc2nnc(CNC(=O)COc3ccc(Cl)cc3)o2)no1,19,-1,0,4,3
SMILES,USP8 inh,USP30 block,USP28 inh,USP17 block,USP10 block
Cc1ccc(CNC(=O)c2ccc(N3CCC(C)CC3)c([N+](=O)[O-])c2)cc1,-11,-1,-20,-7,5
COc1ccc2c(c1)CCc1c-2n[nH]c1C(=O)N1CCC(C(N)=O)CC1,-24,30*,9,24,1
O=C(Nc1ccc2c(c1)OCO2)C1CCN(Cc2nc3ccccc3s2)CC1,14,-6,70*,5,-1
CCOc1cccc2c1OC(C)(C)[C@H]1CC3(CCN(C(=O)c4ccc(NC(C)=O)nc4)CC3)CO[C@H]21,1,2,-1,0,-1
O=C(CC1C(=O)Nc2nc3ccccc3n21)Nc1cccc2ccccc12 (configuration not stated),55*,46*,20,17,54*
O=C(c1nccc2ccccc12)N1CCCC(Cc2cc(-c3ncc[nH]3)ncn2)C1 (configuration not stated),-46,-17,-16,-21,-6
COc1ccc(-c2ccc(-c3nnn(CCN4CCCCC4)n3)cc2)cc1,47*,0,4,18,9
O=C(CSc1cn(CC(=O)N2CCCCC2)c2ccccc12)Nc1ccc2c(c1)OCO2,-25,18,10,8,1
N#Cc1ccc(NC(=O)COc2ccc3oc4ccccc4c3c2)cc1,4,2,3,45*,2
Cc1ccc(NC(=O)Nc2ccc(C)n(CC(=O)Nc3cccc(C)c3)c2=O)cc1,94*,27,19,0,53*
COc1ccc2c(ccn2CC(=O)NC(C)CCc2ccccc2)c1 (configuration not stated),6,-16,2,1,-4
CCN1CCC2(CC1)OC(=O)C(C)=C2C(=O)Nc1ccc(OC)cc1,3,1,-9,2,-4
Cc1nn(C)c(Cl)c1CN1CCC(C(=O)Nc2cccc(-c3cccc(F)c3)c2)CC1,-11,-11,19,-16,-6
COc1ccc(C(C)NC(=O)c2cc(NC(C)=O)cc3nc(C)ccc23)cc1 (configuration not stated),58*,-73,-9,17,-6
CC(C)=CCCC(C)(O)CCCC(C)(O)CCCC(C)(O)CCCC(C)(O)CCCC(C)(O)CCC/C(C)=C/CC/C(C)=C/CC/C(C)=C/CO (configuration not stated),1,2,4,5,10
Cc1cnc(C(=O)N2CCCC(c3ncc(Cc4ccccc4)o3)C2)cn1 (configuration not stated),-6,nt,nt,0,1
CC(NC(=O)c1ccc(Oc2ccccc2)cc1)c1ccc(Cl)c(Cl)c1 (configuration not stated),5,13,1,0,10
CN1CCN(C2=Cc3ccccc3Sc3cc4c(cc32)CCC4)CC1,11,16,14,8,5
Clc1ccc(OCc2nn[nH]n2)c(Cl)c1,-20,0,-10,nt,0
CCOc1ccc(C2c3[nH]c4ccccc4c3C[C@H]3C(=O)N(CCC4=CCCCC4)CC(=O)N23)cc1OC (some centres not stated),-50,i,-99,-109,-7
CCOc1ccc(C(=O)c2cc3c(CO)cnc(C)c3oc2=O)cc1,-51,-3,-8,-1,1
Cn1c(NC(=O)c2ccc(Cl)cc2)c(-c2ccccn2)c(=O)c2ccccc21,43*,-7,7,21,-9
CNc1nc(C2CCCN(S(=O)(=O)c3ccccc3)C2)nc2c1CN(C(C)=O)CC2 (configuration not stated),0,-11,-6,-5,-1
